Screen size: about 310,000 compounds; about 14,000 (4.5%) showed an effect of 50% or more. Effects have a minus sign here. This is one part of a sample in which strong results are shown more often than they occur.
The compounds below were run against human ether-à-go-go-related gene (hERG) potassium channel (human, UniProt Q12809) (assay: primary screen, population patch clamp on CHO cells stably expressing hERG; higher = less effect of the substance).
Sequence of human ether-à-go-go-related gene (hERG) potassium channel (Q12809 whole entry, looked up): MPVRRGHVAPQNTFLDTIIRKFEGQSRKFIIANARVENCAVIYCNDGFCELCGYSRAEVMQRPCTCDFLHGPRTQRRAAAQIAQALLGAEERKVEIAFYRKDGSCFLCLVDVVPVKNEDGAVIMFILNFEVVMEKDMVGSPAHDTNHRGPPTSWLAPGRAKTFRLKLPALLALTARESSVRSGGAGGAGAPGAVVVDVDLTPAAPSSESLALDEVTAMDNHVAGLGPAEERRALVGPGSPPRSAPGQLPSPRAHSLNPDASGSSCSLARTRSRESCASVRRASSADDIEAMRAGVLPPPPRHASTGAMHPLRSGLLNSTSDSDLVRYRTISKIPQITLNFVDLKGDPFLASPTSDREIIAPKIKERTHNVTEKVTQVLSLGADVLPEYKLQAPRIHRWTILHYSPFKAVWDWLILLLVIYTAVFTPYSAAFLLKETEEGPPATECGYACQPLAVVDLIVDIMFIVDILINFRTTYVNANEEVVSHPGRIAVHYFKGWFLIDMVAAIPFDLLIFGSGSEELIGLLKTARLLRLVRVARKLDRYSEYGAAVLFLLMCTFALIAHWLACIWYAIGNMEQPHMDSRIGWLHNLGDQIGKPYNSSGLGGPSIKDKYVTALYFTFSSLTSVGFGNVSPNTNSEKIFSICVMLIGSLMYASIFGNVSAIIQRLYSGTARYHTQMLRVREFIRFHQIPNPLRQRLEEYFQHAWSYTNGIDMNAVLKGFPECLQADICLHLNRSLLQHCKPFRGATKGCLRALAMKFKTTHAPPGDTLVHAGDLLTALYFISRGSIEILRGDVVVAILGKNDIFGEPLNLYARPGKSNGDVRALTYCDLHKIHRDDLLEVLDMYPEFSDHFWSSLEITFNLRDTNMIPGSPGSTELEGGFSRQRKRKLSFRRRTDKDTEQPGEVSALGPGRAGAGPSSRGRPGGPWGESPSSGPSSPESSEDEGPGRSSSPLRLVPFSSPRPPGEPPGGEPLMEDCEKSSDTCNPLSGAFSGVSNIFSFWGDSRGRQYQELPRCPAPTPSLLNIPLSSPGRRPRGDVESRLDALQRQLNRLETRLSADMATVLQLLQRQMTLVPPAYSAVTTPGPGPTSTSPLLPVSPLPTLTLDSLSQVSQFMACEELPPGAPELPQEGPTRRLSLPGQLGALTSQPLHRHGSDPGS
`CCC(CO)N=CC1=C(O)CC(c2ccccc2)CC1=O` (stereo not shown) was tested, and the “hERG current change (%, negative = inhibition) at 10uM” value was 17.1%.
For `CN1CCC(NC(=O)c2cccc(Oc3ccccc3)c2)CC1`, the “hERG current change (%, negative = inhibition) at 10uM” value was -8.93%.
In the case of `Cn1c(CNC(=O)c2ccco2)nnc1SCC(=O)Nc1ccc(Br)cc1F`, the “hERG current change (%, negative = inhibition) at 10uM” value is reported as -43.4%.
In the case of `Clc1ccccc1OCCN1CCC(Cc2ccccc2)CC1.O=C(O)C(=O)O`, the “hERG current change (%, negative = inhibition) at 10uM” value is reported as -73.4%.
For `O=C(Cc1ccc([N+](=O)[O-])cc1)Nc1ccc2c(c1)OCO2`, the “hERG current change (%, negative = inhibition) at 10uM” value was -13.9%.
For `CN1CCN(CCC(=O)Nc2ccc(OCc3ccccc3)cc2)CC1`, the “hERG current change (%, negative = inhibition) at 10uM” value was -41.6%.
With `O=c1cccc(-c2ccccc2)[nH]1` the “hERG current change (%, negative = inhibition) at 10uM” value was -2.53%.
For `CCOc1ccc2nc(N(CCN(C)C)C(=O)/C=C/c3cccs3)sc2c1.Cl`, the “hERG current change (%, negative = inhibition) at 10uM” value was 4.24%.
`O=C(C1CC1)N1CCN(c2ccnc3cc(Cl)ccc23)CC1` was tested, and the “hERG current change (%, negative = inhibition) at 10uM” value was -73.6%.
For `CCN1Cc2c(/C=C/c3ccccc3)nc3ccc(OC)cc3c2N(c2cccc(Cl)c2)C1`, the “hERG current change (%, negative = inhibition) at 10uM” value was -12.5%.
In the case of `O=C(c1ccccc1)c1ccccc1N/C=C/c1nnnn1-c1ccccc1`, the “hERG current change (%, negative = inhibition) at 10uM” value is reported as 1.11%.
`Cc1ccc2nc(N(CCN(C)C)C(=O)c3ccc4ccccc4c3)sc2c1.Cl` was tested, and the “hERG current change (%, negative = inhibition) at 10uM” value was 15.9%.
`Cc1cc(=O)[nH]c(SCC(=O)N(CCC#N)c2ccccc2)c1C#N` was tested, and the “hERG current change (%, negative = inhibition) at 10uM” value was 15.3%.
`CCCc1ccc(S(=O)(=O)N2CCN(C(C)C(=O)NCc3ccc(OC)cc3)CC2)cc1` (stereo not shown) was tested, and the “hERG current change (%, negative = inhibition) at 10uM” value was -57.4%.
With `COc1ccccc1N1CCN(C(=O)c2cc(=O)c3cc(C)cc(C)c3o2)CC1` the “hERG current change (%, negative = inhibition) at 10uM” value was -27.3%.
In the case of `Cc1cc(C)nc(SCC(=O)Nc2ncc3c(n2)CC(C)(C)CC3=O)n1`, the “hERG current change (%, negative = inhibition) at 10uM” value is reported as -13.1%.
In the case of `COc1ccc(-n2nc(C(=O)N3CCC(N4CCCCC4)CC3)c3c4ccccc4n(C)c3c2=O)cc1`, the “hERG current change (%, negative = inhibition) at 10uM” value is reported as 7.1%.
In the case of `CC(=O)c1cccc(NC(=O)C(C)OC(=O)c2cc(=O)[nH]c3ccccc23)c1` (stereo not shown), the “hERG current change (%, negative = inhibition) at 10uM” value is reported as -0.987%.
With `O=C(NCCc1ccccc1)/C(=C\c1ccc([N+](=O)[O-])cc1)NC(=O)c1ccccc1` the “hERG current change (%, negative = inhibition) at 10uM” value was -14.6%.
With `COc1ccc(OC)c(N(CC(=O)NCC2CCCO2)S(=O)(=O)c2ccccc2)c1` (stereo not shown) the “hERG current change (%, negative = inhibition) at 10uM” value was 8.03%.
In the case of `O=C(c1ccco1)N1CCN(C(=O)c2ccc(CS(=O)c3cccc(Cl)c3)o2)CC1` (stereo not shown), the “hERG current change (%, negative = inhibition) at 10uM” value is reported as -14%.
`Cn1c(=O)c2c(nc(N3CCCCC3)n2C)n(C)c1=O` was tested, and the “hERG current change (%, negative = inhibition) at 10uM” value was -21.5%.
In the case of `COc1cc(Cl)c(C)cc1NC(=O)c1ccccc1NC(=O)CN1CCOCC1`, the “hERG current change (%, negative = inhibition) at 10uM” value is reported as -58.7%.
For `CCOC(=O)N1CCN(Cc2nc3ccc([N+](=O)[O-])cc3c(=O)n2-c2cccc(OC)c2)CC1`, the “hERG current change (%, negative = inhibition) at 10uM” value was -39.8%.
With `CCCCN(CC)CCNC(=O)Cn1cc2c(n1)-c1c(oc(C(=O)N3CCCC3)c1C)CC2` the “hERG current change (%, negative = inhibition) at 10uM” value was -27.9%.
With `c1ccc2[nH]c(CN3CCN(c4ncnc5c4oc4ccccc45)CC3)nc2c1` the “hERG current change (%, negative = inhibition) at 10uM” value was -73.1%.
In the case of `COc1ccc(C)cc1Cn1c(S(C)(=O)=O)nc2ccccc21`, the “hERG current change (%, negative = inhibition) at 10uM” value is reported as -9.64%.
With `Cn1c(CNC(=O)c2cccs2)n[nH]c1=S` the “hERG current change (%, negative = inhibition) at 10uM” value was 18.1%.
`CCOC(=O)N1CCN(C(=O)c2cn(CC)c3ccc(S(=O)(=O)N(C)C4CCCCC4)cc3c2=O)CC1` was tested, and the “hERG current change (%, negative = inhibition) at 10uM” value was -17.3%.
In the case of `CCOC(=O)C1(CCc2ccccc2)CCN(C(=O)CN2C(=O)CSC2=O)CC1`, the “hERG current change (%, negative = inhibition) at 10uM” value is reported as -23.3%.
`COc1ccc(N2CCN(c3cc(C)c4cccc(C)c4n3)CC2)cc1` was tested, and the “hERG current change (%, negative = inhibition) at 10uM” value was 22.7%.
`O=C(CN1CCN(C(=O)C2CCCO2)CC1)Nc1ccc(F)cc1` (stereo not shown) was tested, and the “hERG current change (%, negative = inhibition) at 10uM” value was -66.1%.
In the case of `O=C(CN1CCN(S(=O)(=O)c2ccc(Br)cc2)CC1)Nc1ccc2c(c1)OCO2`, the “hERG current change (%, negative = inhibition) at 10uM” value is reported as -62.4%.
With `CCN(CC)S(=O)(=O)c1cc(C)c(C)cc1OCC(=O)NC1CCCC1` the “hERG current change (%, negative = inhibition) at 10uM” value was -23.1%.
In the case of `Cc1cc(N2CCN(C)CC2)nc2ccc(NC(=O)c3ccc4c(c3)OCO4)cc12`, the “hERG current change (%, negative = inhibition) at 10uM” value is reported as -62.2%.
With `COc1ccccc1NC(=O)C[n+]1ccccc1C.[Cl-]` the “hERG current change (%, negative = inhibition) at 10uM” value was 15.3%.
For `CCOc1ccc(CCNC(=O)C2CCCN(S(=O)(=O)N3CCOCC3)C2)cc1OCC` (stereo not shown), the “hERG current change (%, negative = inhibition) at 10uM” value was 0.332%.
In the case of `CCOC(=O)[C@@H](CCc1ccccc1)N[C@H](C)C(=O)N1[C@H](C(=O)O)C[C@@H]2CCC[C@@H]21`, the “hERG current change (%, negative = inhibition) at 10uM” value is reported as 15.9%.
In the case of `O=C(O)C(F)(F)F.O=C1C(Cc2ccccc2)Nc2ncnc(N3CCN(c4ccccc4)CC3)c2N1Cc1ccc(Cl)cc1` (stereo not shown), the “hERG current change (%, negative = inhibition) at 10uM” value is reported as 0.92%.
For `CCC(=O)Nc1ccc(NC(=O)c2cccc3c(Br)cccc23)cc1`, the “hERG current change (%, negative = inhibition) at 10uM” value was 3.96%.
With `OCC1(Cc2ccccc2)CCN(Cc2cnc(-c3cccc4ccccc34)nc2)CC1` the “hERG current change (%, negative = inhibition) at 10uM” value was 10.8%.
`CCOC(=O)c1cccc(S(=O)(=O)N2CCCC2)c1` was tested, and the “hERG current change (%, negative = inhibition) at 10uM” value was 8.7%.
`COc1ccc(-c2c[n+](CC(=O)N3c4ccccc4Sc4ccccc43)c3n2CCC3)cc1.[Cl-]` was tested, and the “hERG current change (%, negative = inhibition) at 10uM” value was -38.2%.
`Cc1ccc(C)c(N2CCN(C(=O)Cc3c(C(=O)O)[nH]c4ccc(Cl)cc34)CC2)c1` was tested, and the “hERG current change (%, negative = inhibition) at 10uM” value was 10.1%.
`COC(=O)c1ccccc1NC(=O)Cn1c(=O)n(CCC(=O)NC2CCN(Cc3ccccc3)CC2)c(=O)c2ccccc21` was tested, and the “hERG current change (%, negative = inhibition) at 10uM” value was -34.8%.
In the case of `O=C(c1cc(COc2ccc(F)c(F)c2)on1)N1CCN(C2CCCCC2)C(=O)C1`, the “hERG current change (%, negative = inhibition) at 10uM” value is reported as -56.2%.
For `N#CSc1ccc2oc(C3=NCCN3)cc2c1`, the “hERG current change (%, negative = inhibition) at 10uM” value was 0.521%.
In the case of `COc1ccc(O)c(-c2cn[nH]c2-c2cccs2)c1`, the “hERG current change (%, negative = inhibition) at 10uM” value is reported as 7.6%.
With `CCOC(=O)c1cc(S(=O)(=O)NCCc2ccccc2)cn1C` the “hERG current change (%, negative = inhibition) at 10uM” value was 2.98%.
With `CCOC(=O)C(NC(=O)c1cccnc1)(Nc1cccc(C)n1)C(F)(F)F` (stereo not shown) the “hERG current change (%, negative = inhibition) at 10uM” value was 1.24%.
In the case of `COc1ccc(C(CC(=O)O)NC(C)=O)cc1OC` (stereo not shown), the “hERG current change (%, negative = inhibition) at 10uM” value is reported as 10.4%.
`O=C1NC(=O)N(c2cccc(Cl)c2)C(=O)/C1=C\c1ccc(Sc2nc3ccccc3[nH]2)o1` was tested, and the “hERG current change (%, negative = inhibition) at 10uM” value was 13.9%.
For `Cn1c(Cn2c(=O)sc3ccccc32)nnc1SCc1ccc(F)cc1`, the “hERG current change (%, negative = inhibition) at 10uM” value was -21.6%.
In the case of `C(=C\c1ccccc1)/CN1CCN(c2ncnc3c2oc2ccccc23)CC1`, the “hERG current change (%, negative = inhibition) at 10uM” value is reported as -53.7%.
In the case of `CCOc1ccc(OCCCC(=O)NCCc2ccc(OC)cc2)cc1`, the “hERG current change (%, negative = inhibition) at 10uM” value is reported as 25.8%.

From article PMC4336329 (PLoS ONE, 2015)
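Further: peak tail current of the secondary pulse compared with the same well before compound.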
